# Test results published in ChEMBL document CHEMBL3988442, “University of Dundee, Small-Polar-MMV Screening Library” (2021).
# Among all 66,000 compounds or so, about 960 (1.5%) showed an effect of 50% or more. For the sample, strong results were picked, then their nearest neighbours and some compounds at random.
# Tested on: Trypanosoma brucei
# Experiment: Trypanosoma brucei 72 hour study
# Assay type: functional, organism-based
# Parameters: scale not given: in the data most compounds retested in dose-response had high values
structure (smiles),measurement,setting,value
O=C(NCC1CC1)[C@@H]1CCO[C@@H]2CCN(Cc3ccsc3)C[C@H]21.O=C(O)C(F)(F)F,Percent Effect,"30.3 µM, […]",-183.8%
O=C1CC(c2ccccc2)c2c(c(C(=O)O)cn2-c2ccccc2)N1 (configuration not stated),Percent Effect,"30 µM, 30.03 µM",-0.2399%
O=C1CC(c2cccc(O)c2)c2c(c(C(=O)O)cn2-c2ccccc2)N1 (configuration not stated),Percent Effect,"30 µM, 30.03 µM",55.14%
O=C1CC(c2ccc(O)cc2)c2c(c(C(=O)O)cn2-c2ccccc2)N1 (configuration not stated),Percent Effect,"30 µM, 30.03 µM",-5.69%
CC(=O)N1CCC2(CCN(C(=O)c3cccc(C(F)(F)F)c3)CC2)C1,Percent Effect,"30 µM, 30.03 µM",-21.66%
Cc1ccc(NC(=O)Cn2cc(I)cn2)cc1C,Percent Effect,"30 µM, 30.03 µM",-62.87%
CC(C)NC(=O)CCNC(=O)CCc1cc(Cl)cs1,Percent Effect,"30 µM, 30.03 µM",67.45%
COC(=O)CNC(=O)CCc1cc(Cl)cs1,Percent Effect,"30 µM, 30.03 µM",30.07%
CC(C)NC(=O)CCNC(=O)CCc1cc(Br)cs1,Percent Effect,"30 µM, 30.03 µM",-16.2%
CC(C)CN1C(=O)C2(CCN(Cc3ccc(F)cc3)C2)c2ccccc21 (configuration not stated),Percent Effect,"30.3 µM, […]",100.2%
Cc1ccc(CN2CCC3(C2)C(=O)N(CC(C)C)c2ccccc23)s1 (configuration not stated),Percent Effect,"30 µM, 30.03 µM",-8.12%
CC(C)CN1C(=O)C2(CCN(Cc3ccoc3)C2)c2ccccc21.O=C(O)C(F)(F)F (configuration not stated),Percent Effect,"30.3 µM, […]",-10.51%
COCCN1CCC2(CC1)CC(NC(=O)COC)c1ccccc1O2.O=C(O)C(F)(F)F (configuration not stated),Percent Effect,"30.3 µM, […]",-14.34%
CN(C)C(=O)c1n[nH]c2c1CN(CC1CCC1)C2.O=C(O)C(F)(F)F.O=C(O)C(F)(F)F,Percent Effect,"30.3 µM, […]",-41.36%
CC(C)CC(=O)N1C[C@@H]2CCN(c3ncccn3)C[C@@H]2C1.O=C(O)C(F)(F)F,Percent Effect,"30.3 µM, […]",-27.97%
Cc1cnc(C(=O)N2C[C@H]3CN(Cc4nccs4)C[C@H]3C2)cn1,Percent Effect,"30 µM, 30.03 µM",-50.26%
O=C(N1CCCC1)N1Cc2nccn2CC(COc2cccnc2)C1.O=C(O)C(F)(F)F (configuration not stated),Percent Effect,"30.3 µM, […]",-5.824%
O=C(NCCNc1ccccn1)N1CCSCC1,Percent Effect,"30 µM, 30.03 µM",-32.01%
CC1(C)CN(C(=O)NCCc2ccn(-c3ccccc3)n2)CCO1,Percent Effect,"30 µM, 30.03 µM",-25.69%
O=C(NCc1nn(-c2ccccc2)c2c1CCC2)N1CCSCC1,Percent Effect,"30 µM, 30.03 µM",-15.48%
CCC(C(=O)NCCc1ccn(-c2ccccc2)n1)N1CCCC1=O (configuration not stated),Percent Effect,"30 µM, 30.03 µM",-6.42%
O=C(NCCc1ccn(-c2ccccc2)n1)N1CCC1,Percent Effect,"30 µM, 30.03 µM",105.4%
O=C(NCCc1ccn(-c2ccccc2)n1)N1CCSCC1,Percent Effect,10 µM,92.88%
O=C(O)C(F)(F)F.c1csc(CN2C[C@H](OCC3CCOCC3)[C@H]3COC[C@H]32)n1,Percent Effect,"30.3 µM, […]",-15.06%
CS(=O)(=O)N1CC[C@H]2OCC[C@@]2(C(=O)NCCc2ccccn2)C1.O=C(O)C(F)(F)F,Percent Effect,"30.3 µM, […]",-43.43%
CC(C)(C)n1ncc(NCC(O)c2ccc(F)c(F)c2)c(Cl)c1=O (configuration not stated),Percent Effect,"30 µM, 30.03 µM",-7.617%
CN(Cc1ccccn1)C(=O)[C@H]1CO[C@H]2CCN(CC3CC3)C[C@H]2C1.O=C(O)C(F)(F)F.O=C(O)C(F)(F)F,Percent Effect,"30.3 µM, […]",-96.69%
CNc1ncccc1C(=O)N1CCc2c(nc(N)[nH]c2=O)C1,Percent Effect,"30 µM, 30.03 µM",-10.23%
O=C(O)C(F)(F)F.O=C(O)C(F)(F)F.c1cncc(CN2CCc3c(nnn3CC3CC3)C2COCC2CC2)c1 (configuration not stated),Percent Effect,"30 µM, 30.03 µM",26.56%
O=C(C1=CC2(CCNCC2)c2ccccc21)N1CCCC1,Percent Effect,"30 µM, 30.03 µM",-13.07%
CC(=O)N1CCC2(C=C(C(=O)NC3CC3)c3ccccc32)CC1,Percent Effect,"30.3 µM, […]",3.653%
O=C(Nc1ccccc1)C1=CC2(CCNCC2)c2ccccc21,Percent Effect,"30.3 µM, […]",93.57%
CC(=O)N1CCCC(c2ccccn2)C1 (configuration not stated),Percent Effect,"30.3 µM, […]",-37.51%
CC(=O)N1CCCC(c2ccc(Cc3ccccc3)cn2)C1 (configuration not stated),Percent Effect,"30.3 µM, […]",98.95%
CC(=O)N1CCCC(c2ccc(Br)cn2)C1 (configuration not stated),Percent Effect,"30.3 µM, […]",11.45%
CS(=O)(=O)Cc1nc(CN2CCc3ccccc3CC2)cs1,Percent Effect,"30.3 µM, […]",3.123%
CS(=O)(=O)Cc1nc(CN2CCOc3ccccc3C2)cs1,Percent Effect,"30.3 µM, […]",7.732%
CC1(C)CN(Cc2csc(CS(C)(=O)=O)n2)Cc2ccccc21,Percent Effect,"30.3 µM, […]",100.6%
CCc1noc(CN(C)CC(c2cccs2)N2CCOCC2)n1 (configuration not stated),Percent Effect,"30.3 µM, […]",-14.32%
O=C1CC[C@]2(CC[C@@H](NC(=O)NCc3ccccc3)CC2)N1,Percent Effect,"30.3 µM, […]",-21.31%
COC(=O)[C@@H]1Cc2c[nH]c3cccc(c23)[C@H](CC(C)C)N1,Percent Effect,"30.3 µM, […]",0.4079%
CC(C)C[C@@H]1N[C@H](C(=O)NC(C)C)Cc2c[nH]c3cccc1c23,Percent Effect,"30.3 µM, […]",19.91%
CC(C)C[C@@H]1N[C@H](C(=O)NC2CCOCC2)Cc2c[nH]c3cccc1c23,Percent Effect,"30.3 µM, […]",74.51%
CC(C)C[C@@H]1N[C@H](C(=O)NCC2CC2)Cc2c[nH]c3cccc1c23,Percent Effect,"30.3 µM, […]",62.49%
O=C(NC1CCOCC1)C1CC(=O)N(Cc2ccccn2)C1 (configuration not stated),Percent Effect,"30 µM, 30.03 µM",11.72%
CCc1cccc(N2CCC(NC(=O)C3CCOCC3)CC2)c1,Percent Effect,10 µM,-25.13%
same,Percent Effect,"30.3 µM, […]",-1.63%
